Assay outcomes (PubChem BioAssay)
hERG WT inh – blocks the wildtype human KCNH2 potassium channel; U2OS, BacMam KCNH2, thallium flux FluxOr; active compounds read low; AID 720551; Q12809; activity change, % at 1.84 µM; actives 0.37% (n = 340,000);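 active = maximum activity change below -70%; inconclusive = maximum activity change between -70% and -50%; inactive = maximum activity change above -50%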; note: % is set by controls: 0 for no effect and ±100 for the full control effect
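U2OS cells transduced with wild-type KCNH2 virus are loaded with FluxOr dye for 45 min, and thallium flux is measured in kinetic reads before and after stimulation buffer. Rate constants are normalized to DMSO controls.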
TRPV1 potentiator – potentiators of human vanilloid receptor 1 (TRPV1) | Q8NER1 | TRPV1-expressing cells, Fluo-8 calcium influx, capsaicin EC20 potentiation | potentiation, % at 8.33 µM | actives 0.02% (n = 320,000) | AID 540277; in the data active = potentiation above about 80%; inconclusive = between about 30% and that limit; note: 0% is about no effect
Target sequence (Q8NER1 whole entry, looked up): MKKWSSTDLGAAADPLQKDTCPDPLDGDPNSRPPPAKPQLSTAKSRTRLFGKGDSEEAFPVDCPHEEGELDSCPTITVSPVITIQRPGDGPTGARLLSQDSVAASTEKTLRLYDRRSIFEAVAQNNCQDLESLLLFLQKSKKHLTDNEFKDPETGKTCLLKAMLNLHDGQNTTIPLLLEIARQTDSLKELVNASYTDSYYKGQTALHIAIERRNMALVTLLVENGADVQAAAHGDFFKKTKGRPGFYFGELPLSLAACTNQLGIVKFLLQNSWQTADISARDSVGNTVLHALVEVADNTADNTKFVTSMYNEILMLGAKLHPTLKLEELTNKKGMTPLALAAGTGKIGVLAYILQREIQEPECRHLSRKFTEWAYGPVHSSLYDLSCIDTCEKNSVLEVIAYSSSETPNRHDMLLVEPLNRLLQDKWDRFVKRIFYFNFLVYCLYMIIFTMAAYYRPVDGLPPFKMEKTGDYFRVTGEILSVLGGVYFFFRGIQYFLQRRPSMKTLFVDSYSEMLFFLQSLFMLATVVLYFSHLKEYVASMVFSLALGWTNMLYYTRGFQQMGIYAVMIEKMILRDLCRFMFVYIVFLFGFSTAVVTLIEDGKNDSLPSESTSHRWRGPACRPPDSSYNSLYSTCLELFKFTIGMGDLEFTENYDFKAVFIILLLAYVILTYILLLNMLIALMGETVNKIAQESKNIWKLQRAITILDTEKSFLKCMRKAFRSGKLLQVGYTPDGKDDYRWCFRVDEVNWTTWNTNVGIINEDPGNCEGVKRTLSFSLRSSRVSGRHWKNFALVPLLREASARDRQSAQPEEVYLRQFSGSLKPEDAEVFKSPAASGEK
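Cells expressing TRPV1 were dye-loaded with Fluo-8 and read kinetically: 10 s baseline, 3 min after compound (agonist portion), then 2 min after EC20 capsaicin (allosteric enhancer portion). Calcium-bound dye fluorescence at 480/520 nm.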
KCNH2 3.1 block – inhibitors of human KCNH2 3.1 potassium channel isoform; U2OS KCNH2 3.1, thallium flux FluxOr; active compounds read low; actives 0.95% (n = 340,000); activity change, % (tested at about 1.8 µM);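 active = maximum activity change below -70%; inconclusive = maximum activity change from -70% to -50%; inactive = maximum activity change above -50%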;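 note: thallium influx rate constant from kinetic fluorescence after stimulation buffer; % is set by controls: 0 for no effect and ±100 for the full control effect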
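Thallium flux via FluxOr fluorescence (Red40 quencher, 45 min loading) in U2OS cells virally expressing the KCNH2 3.1 isoform (1.77 x 10^8 /mL virus, overnight at 37 C). Rate constants from 2-min kinetic reads post-stimulation, normalised to positive and negative controls.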
TRPV1 agonist – agonists of human vanilloid receptor 1 (TRPV1); Q8NER1; TRPV1-expressing cells, Fluo-8 calcium influx, agonist mode; activation, % at 8.33 µM; actives 0.19% (n = 320,000); AID 540275; in the data active = activation above about 80%; inconclusive = between about 30% and that limit; note: 0% is about no effect
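TRPV1-expressing cells were cultured overnight at 35.5C and loaded with Fluo-8 calcium dye for 40 to 90 min at room temperature. After a 10 s baseline, compound was added and calcium influx was read kinetically for 3 min (ex 480/em 520 nm).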
The depositor's hits bear a star; ? = inconclusive; . = no result given. A selection: hits, their analogues and other compounds. The true share with any hit is near 1.2%.

SMILES	hERG WT inh	TRPV1 potentiator	KCNH2 3.1 block	TRPV1 agonist
COC(=O)c1cc(S(=O)(=O)N2CCN(c3ccccc3F)CC2)c[nH]1	8	-8	-79*	9
O=C1c2ccccc2C2N1CCCN2C(=O)c1sc2ccccc2c1Cl (stereo unspecified)	41	.	-5	.
COc1ccc(CN2CCC(n3nccc3NC(=O)c3cccc(F)c3)CC2)cc1O	-109*	5	-110*	-3
CS(=O)(=O)N1CCn2c1nc1ccccc12	-9	-1	21	-4
Cc1ccc(OCC(O)Cn2c(=N)n(Cc3ccccc3)c3ccccc32)cc1 (stereo unspecified)	-94*	2	-75*	1
CN(C)c1ccc(C(=O)NNC(=O)c2ccc(Cl)cc2)cc1	5	1	10	7
O=C(Nc1ccnn1C1CCN(CCCc2ccccc2)CC1)c1cccc(F)c1	-89*	6	-104*	1
CC(C)c1ccc(/C=C(\NC(=O)c2ccccc2)C(=O)NCCCn2ccnc2)cc1	-19	-3	-102*	29
O=C(Nc1cccc(C(F)(F)F)c1)c1sc(Cl)nc1C(F)(F)F	2	12	3	-1
O=C(CN(c1ccccc1Cl)S(=O)(=O)c1ccccc1)N/N=C/c1ccccc1C(=O)O	7	1	-2	-3
CCOC(=O)/C(C#N)=C\c1ccc(N2CCN(C/C=C/c3ccccc3)CC2)cc1	-10	1	-83*	19
S=c1[nH]nc(CSCCOc2ccc(Cl)cc2Cl)o1	-154*	6	-166*	0
C[C@@H]1CN([C@H](C)CO)C(=O)c2cccc(NC(=O)c3ccncc3)c2O[C@@H]1CN(C)Cc1ccc(C(=O)O)cc1	-6	.	-85*	.
CC(=O)Nc1ccc(Sc2ncccc2C(=O)Nc2ccc(OC(F)(F)F)cc2)cn1	1	9	-86*	-4
Cc1cccc(OC(C)C(=O)Nc2ccc(S(=O)(=O)N3CCCC3)cc2)c1 (stereo unspecified)	-11	-9	-188*	?
O=C(CC1CCCC1)N1CCCC(Nc2cccc(F)c2)C1 (stereo unspecified)	-6	-11	-6	84*
CSCCC(NC(=O)c1ccc(Cl)c([N+](=O)[O-])c1)C(=O)N1CCN(C/C=C/c2ccccc2)CC1 (stereo unspecified)	-42	-10	-97*	16
Cn1cccc1Cc1nnc(SCC(=O)NC2CCCCC2)n1CCc1ccccc1	-3	2	6	2
C[C@H](NC(=O)c1ccc(Cl)cc1)C(=O)NNC(=O)c1cccs1	-10	-10	4	1
COc1ccc(CC(=O)Nc2ccc(S(=O)(=O)N3CCCC3)cc2)cc1OC	-1	.	32	.
Cc1cccc(-c2cc3nc4c(c(N5CCOCC5)n3n2)CCCC4)c1	-2	25	7	12
CC(C)(C)C(=O)N1CCN(C(=O)c2ccco2)CC1	2	8	2	0
C[C@@H]1CN([C@@H](C)CO)C(=O)CCCn2nncc2CO[C@H]1CN(C)C(=O)Nc1cccc2ccccc12	15	.	3	.
COC(=O)/C=C1\N/C(=N/c2nc(C)c3cc(OC)ccc3n2)NC1=O	10	18	1	-1
O=C(Nc1cc2c(cc1Cl)-c1ccc([N+](=O)[O-])cc1C2=NO)C(F)(F)F	6	.	.	.
SMILES	hERG WT inh	TRPV1 potentiator	KCNH2 3.1 block	TRPV1 agonist
O=C1CCN(CCc2ccccc2)CCN1[C@H](COc1ccccc1)c1ccccc1	-130*	-8	-115*	4
Nc1cccc(P(=O)(c2ccccc2)c2ccccc2)c1	1	3	-11	-1
COC(=O)[C@]1(Cc2ccccc2)N[C@H](c2ccc(-c3cccc(Cl)c3)cc2)[C@@H]2C(=O)N(C)C(=O)[C@@H]21	-13	-34	-27	1
O=C(Nc1ccccc1N1CCN(C(=O)c2ccccc2)CC1)c1cccc(Cl)c1	6	-15	-29	?
COc1ccc(C(C#N)CC(=O)c2ccc(OC)c(OCc3ccccc3)c2)cc1OC (stereo unspecified)	10	.	0	.
COc1ccc(NC(=O)c2ccc(-c3ccccc3)cc2)cc1S(=O)(=O)N1CCOCC1	1	-4	-71*	-2
CC1(C)NC(=O)N(CC(O)CN(Cc2ccccc2)Cc2ccccc2)C1=O (stereo unspecified)	17	-3	-2	83*
CCC1(CC)NC(=O)N(CC(=O)Nc2ccc(-n3cnnn3)cc2)C1=O	11	.	-33	.
CC1CCc2c(sc(NC(=O)Cc3ccccc3)c2C(=O)Nc2ccc(Cl)cc2)C1 (stereo unspecified)	.	-1	.	?
CCOC(=O)c1ccc(NC(=O)Nc2ccc3c(c2)OCCO3)cc1	-76*	-16	25	4
COc1cccc(CCNC(=O)CCc2nnc(-c3cc(C)oc3C)o2)c1	4	101*	12	3
